Pf growth 48h: P. falciparum growth inhibition at 48 hours (one generation); AID 504832; hit rate 5.9% among 310,000; P. falciparum luciferase growth in erythrocytes, 48 h; Potency, µM (doses to about 28.7 µM), for inactives: top-dose activity change, negative = inhibition, usual class: inhibitors; note: potency is the fitted concentration of half-maximal effect; % is set by controls: 0 for no effect and ±100 for the full control effect
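Luminescence readout; reporter = integrated firefly luciferase in P. falciparum. RBC culture at 2% hematocrit, 0.1% parasitemia final, 37 C/5% CO2; decreased signal taken as growth inhibition.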
Pf growth 96h: P. falciparum growth inhibition at 96 hours; AID 504834; hit rate 6.9% among 320,000; Potency, µM (series often up to 28.7 µM), for the others: at the highest dose activity change, negative = inhibition, hits mostly inhibitors; P. falciparum luciferase reporter growth, 96 h; note: potency is the fitted concentration of half-maximal effect; % is set by controls: 0 for no effect and ±100 for the full control effect
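Infected RBCs, 2% Hct / 0.05% parasitemia final; luciferase-reporter P. falciparum; cpd 96 h, 37 C, 5% CO2; luciferase detection reagent; luminescence.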
Cycloheximide cs: counter-screen for Shiga toxin inhibitors: cycloheximide protein synthesis inhibition; max response, %; hit rate 12% among 300,000; cell reporter, cycloheximide protein synthesis inhibition counterscreen; in the data active = max response mostly above about 13%, no sharp cut-off; inactive = mostly below about 14%; note: read at 38.3 µM for the half of the compounds with a filed dose; 0% is about no effect
LASV entry inh: inhibitors of Lassa virus binding or cell entry; Lassa virus pseudotype entry inhibition, cell reporter; Potency, µM (doses to about 37.9 µM), without a hit: at the highest dose activity change, negative = inhibition, hits mostly inhibitors; hit rate 1.2% among 300,000; AID 540256; calls by dose curve; tested in HEK293 cells; note: potency is the fitted concentration of half-maximal effect; % is set by controls: 0 for no effect and ±100 for the full control effect; nearly all actives have a fitted effect of over 50% in size
Shiga toxin inh: Shiga toxin inhibition. AID 2315. hit rate 9.2% among 290,000. Vero cells, Shiga toxin protein synthesis inhibition reporter. inhibition, % at 38.7 µM; in the data active = inhibition mostly above about 28%, no sharp cut-off; inactive = mostly below about 43%; note: 0% is about no effect
Marburg entry inh: blocks Marburg virus binding to or entry into cells; Marburg virus pseudotyped entry inhibition, cell reporter; AID 540276; Potency, µM (titrated, usually from 37.8 µM), for the others: at the highest dose activity change, negative = inhibition, usual class: inhibitors; hit rate 1.8% among 300,000; calls by dose curve; tested in HEK293 cells; note: potency is the fitted concentration of half-maximal effect; % is set by controls: 0 for no effect and ±100 for the full control effect
* marks the source's active call; other numbers are inactive results; ? = inconclusive; · = no result given; [ ] = remark or other dose. An excerpt weighted towards active compounds, which were near 19% of everything screened. Unless noted, calls come from the whole dose curve; as a rule, active = well fitted inhibition curve with a large enough effect; inconclusive = small, poorly fitted or top-dose-only effect, or another doubt; inactive = no such curve, though single readings can be large or run the other way.

SMILES	Pf growth 48h	Pf growth 96h	Cycloheximide cs	LASV entry inh	Shiga toxin inh	Marburg entry inh
CCN(CC(=O)Nc1c(F)cccc1F)C(=O)c1ccc(N2C(=O)c3ccccc3C2=O)cc1	15%	3%	·	-2%[46.1 µM]	·	3%
CC(=O)c1cccc(NC(=O)COc2ccccc2)c1	62%	-2%	18*	?	67	-11%
Cc1ccc(NC(=S)NNc2ncc(C(F)(F)F)cc2Cl)c(C)c1	·	?	-3	-29%	-6	?
CC(C)N(CCn1c(SCC(=O)Nc2cccnc2Cl)nc2ccccc2c1=O)C(C)C	?	5.9µM*	·	·	·	·
CC1(c2ccc(OC(F)F)cc2)NC(=O)N(CC(=O)Nc2cccnc2Cl)C1=O (configuration not stated)	-8%	?	·	-6%	·	17%
Cc1c(NC(=O)NC(=O)c2ccc(F)cc2)c(=O)n(-c2ccccc2)n1C	23%	-26%	-2	20%	13	21%
COc1ccc2[nH]c3c(=O)n4c(nc3c2c1)SCC4	30%	10µM*	9	-3%[46.1 µM]	17	?
COc1cc(/C=N/NC(=O)c2cccnc2)ccc1OC(=O)c1ccco1	-1%	54%	-1	-3%	13	6%
O=C(Cn1c(=O)oc2cc(S(=O)(=O)N3CCCCC3)ccc21)NCc1ccc(F)cc1	·	·	·	·	·	-1%[46.1 µM]
CCNc1nc(NC(C)C)nc(N(C#N)CCOc2ccccc2)n1	?	·	-6	1%	-14	-19%[46.1 µM]
CC1CN(C(=O)N2c3ccccc3Sc3ccccc32)C(C)CC1=O (configuration not stated)	-63%	?	-4	13%	-22	-28%
Nc1nc(Cl)cc(N2CCCC2)n1	0%	7.4µM*	8	·	-3	8%[46.1 µM]
CC(=O)c1ccc(N2CCN(c3ccc(S(=O)(=O)NCCN(C)C)cc3[N+](=O)[O-])CC2)cc1	?	?	-3	·	-3	·
COc1ccc(-c2c(C)c3ccc(O)c(CN4CCCCC4)c3oc2=O)cc1OC	·	·	·	10%[46.1 µM]	·	·
c1ccc(CNc2ncnc3nc[nH]c23)cc1	·	?	13	·	17	·
O=C(c1cc(COc2c(F)cccc2F)on1)N1CCN(C2CCCCC2)C(=O)C1	?	?	3	18%[46.1 µM]	1	0%[46.1 µM]
CCOP(=O)(OCC)c1nc(-c2ccccc2)oc1NCc1ccccc1	7.4µM*	2.6µM*	0	?	7	?
O=C(C=C(C(=O)c1ccccc1)c1ccccc1)c1ccccc1	·	·	·	-19%[46.1 µM]	·	?
C/C=C\C(=O)Nc1cccc(C2=NOC3(C2)C[C@H](C(N)=O)N(C(=O)Cc2ccc([N+](=O)[O-])cc2)C3)c1 (some centres not stated)	?	12µM*	1	·	-8	·
COc1ccc2c(c1)c(/C=N/Nc1ccc(C(=O)O)cc1)c(C)n2C	22%	-20%	43*	·	70*	·
CC(=O)NC(CC(C)C)C(=O)NC(Cc1ccccc1)C(N)=O (configuration not stated)	0%	?	8.8*	1%	9	?
Cc1nc(-c2ccc(C(=O)Nc3ccc(F)cc3)cc2)cs1	31%	1%	35*	?	75*	6.3µM*
CCC(=O)OCCn1c(=O)c2ccccc2c2ccccc2c1=O	?	37%	-2	·	17	·
CCCn1cc(SCC(=O)Nc2cc(C)on2)c2ccccc21	-14%	-14%	-3	-9%	-37	24%
COC(=O)CSc1nc2cc3c(cc2cc1C)OCCO3	24%	?	2	30%	7	-4%
SMILES	Pf growth 48h	Pf growth 96h	Cycloheximide cs	LASV entry inh	Shiga toxin inh	Marburg entry inh
O=C(N/N=C/c1ccc(-c2cccc(C(F)(F)F)c2)o1)c1cccc(F)c1	12µM*	?	32*	?	40*	?
CC(=O)[C@]1(O)Cc2c(O)c3c(c(O)c2[C@@H](O[C@H]2C[C@H](N)[C@H](O)[C@H](C)O2)C1)C(=O)c1c(O)cccc1C3=O	2.4µM*	1.5µM*	-4	0.16µM*	-2	0.056µM*
CN(C[C@H](Cc1ccccc1)N(C[C@H](Cc1ccccc1)N(CCc1cc(C(F)(F)F)cc(C(F)(F)F)c1)N=O)N=O)N=O	?	4.1µM*	-1	·	-32	·
CN(CCNC(=O)c1ccc(/C=N\O)nc1)Cc1ccccc1	·	·	·	·	·	9%
COc1cc(CO)ccc1OCC(=O)N1CCc2ccccc21	0%	?	19*	28%[46.1 µM]	24*	-9%[46.1 µM]
N#CCSc1nc2ccccc2c(=O)n1CC1CCCC1	-36%	112%	9	·	-13	·
C=CCn1c(SC2CCOC2=O)nc2sc(C)c(C)c2c1=O (configuration not stated)	12%	13µM*	-3	0%	0	2%
Cc1ccc(S(=O)(=O)C2(C(=O)NC3CCCCC3C)CC2)cc1 (configuration not stated)	-28%	?	3	3%	-9	14%[46.1 µM]
CC(C)/C=C1\CCc2c([nH]c3ccccc23)C1=O	?	?	32*	0%[46.1 µM]	45*	6%[46.1 µM]
CCCCOP(=O)(c1ccc(N(C)C)cc1)C(O)c1c(Cl)cccc1Cl (configuration not stated)	?	?	-1	-3%	-6	2%
NCCNc1ccc([N+](=O)[O-])c(Sc2nc3ccccc3[nH]2)c1	?	13µM*	-4	20%	3	-19%
COc1ccccc1CNC(=O)C1CCC(CNS(=O)(=O)c2ccc(C)cc2)CC1 (configuration not stated)	?	7.4µM*	3	-12%[46.1 µM]	-13	?
CCOC(=O)Cc1csc(NS(=O)(=O)c2ccc(Cl)cc2)n1	?	8.3µM*	-2	5%	-9	-2%
FC(F)(F)c1cnc(NNC(=S)Nc2ccc(Cl)cc2)c(Cl)c1	?	7.4µM*	13	?	-4	?
Cc1ccc(S(=O)(=O)NCCc2ccncc2)cc1[N+](=O)[O-]	?	?	2	-22%[46.1 µM]	-9	7%[46.1 µM]
CCN(CC)C(=O)c1sc2nc(N3CCOCC3)c3c(c2c1N)CCCC3	?	·	-4	-10%	-18	-18%
O=C(O)c1ccc(Nc2nc(-c3ccccc3)cs2)cc1	453%	?	27*	?	112*	?
COCCn1c(SCC(=O)NC(=O)NC(C)C)nc2ccccc21	6%	-14%	-4	4%	-20	0%
Clc1ccc(-c2csc(N3CCSCC3)n2)cc1	87%	7%	35*	20%	114*	-1%
CCSc1nnc2ccc(-c3ccc(C)cc3)nn12	-6%	1%	26*	·	34	·
CC(C)c1onc(C(=O)Nc2sc3c(c2C#N)CCC3)c1[N+](=O)[O-]	-4%	?	10	-5%[46.1 µM]	41	9%[46.1 µM]
CCn1c2ccccc2c2cc(NC(=O)COc3cc(C)c(Cl)c(C)c3)ccc21	·	·	·	13%[46.1 µM]	·	?
CC(C)N1CCN(C(=O)c2ccc(OC3CCN(CCc4ccccc4)CC3)cc2)CC1	?	-22%	13	-16%	29	11µM*
COc1ccc(N2CCN(C(=O)c3ccc4nc(N5CCCCC5)sc4c3)CC2)cc1	18%	5%	53*	·	44*	0%
O=C(NC1CCCCC1)C(c1ccccc1)N(Cc1ccco1)C(=O)Cn1cnc2ccccc21 (configuration not stated)	3.7µM*	81%	-5	-17%	8	-28%
Cc1ccc2c(c1)Sc1c(ccc3ccccc13)N2	62%	?	54*	·	85*	·

Bioassay records deposited in PubChem by National Center for Advancing Translational Sciences (NCATS).
